Laboratory results published in PubChem BioAssay (Tox21).
Values joined by “and” are separate entries in the source; they are usually repeats but may differ in a detail not shown here. Identical values can stand only once. Records with an inconclusive call do not appear. A call without a number means that no potency is given here. Some compounds were tested as several samples or in several runs, with calls that do not always agree. Active and inactive are the calls of the source. Calls come from the whole dose curve; as a rule, active = well fitted curve in the direction sought with a large enough effect in the repeat runs; inconclusive = weak or mixed curves; inactive = no such curve, though single readings can be large; an effect the other way counts as inactive or inconclusive.

Key:
[1] = target: Cytochrome P450 2C9 (Homo sapiens) (UniProt P11712); experiment: Cytochrome P450 Family 2 Subfamily C Member 9 (CYP2C9) small molecule antagonists: luciferase reporter qHTS assay (AID 1671198)
Summary of the method: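 Enzyme-substrate mix preincubated with compound 10 min at room temperature; reaction started with NADPH regeneration solution, 1 h 37C. Luminescent luciferin product read after 20 min detection reagent.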

[2] = target: Cytochrome P450 1A2 (Homo sapiens) (UniProt P05177); experiment: Cytochrome P450 Family 1 Subfamily A Member 2 (CYP1A2) small molecule antagonists: luciferase reporter qHTS assay (AID 1671199)
Summary of the method: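 Signal from luciferin formed by CYP1A2 from a proluciferin substrate is read as luminescence, expressed in relative luminescence units. Compounds sit with enzyme 10 min, NADPH-driven reaction runs 1 h, all at room temperature.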

[3] = target: Voltage-gated inwardly rectifying potassium channel KCNH2 (Homo sapiens) (UniProt Q12809); experiment: Human Ether-a-go-go-Related Gene (hERG) channel small molecule antagonists: fluorescence cell-based qHTS assay (AID 1671200)
Summary of the method: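 Channel function was assessed by thallium flux. Cells seeded the previous day and kept at 37 C took up FluxOR II dye over 1 h in the dark at room temperature, then sat another 10 min before stimulation.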

[4] = target: Cytochrome P450 3A4 (Homo sapiens) (UniProt P08684); experiment: Cytochrome P450 Family 3 Subfamily A Member 4 (CYP3A4) small molecule antagonists: luciferase reporter qHTS assay (AID 1671201)
Summary of the method: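 Compounds in DMSO were pin-transferred onto CYP3A4 enzyme-substrate mix and held 10 min at room temperature. NADPH regenerating solution started the reaction for 1 h; luciferin detection reagent stopped it, and luminescence was read after 20 min.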
Note: nearly all actives have a fitted effect of over 50% in size.
Potency is the fitted concentration of half-maximal effect.

Chain of Cytochrome P450 1A2 (Homo sapiens) (P05177 whole entry, looked up): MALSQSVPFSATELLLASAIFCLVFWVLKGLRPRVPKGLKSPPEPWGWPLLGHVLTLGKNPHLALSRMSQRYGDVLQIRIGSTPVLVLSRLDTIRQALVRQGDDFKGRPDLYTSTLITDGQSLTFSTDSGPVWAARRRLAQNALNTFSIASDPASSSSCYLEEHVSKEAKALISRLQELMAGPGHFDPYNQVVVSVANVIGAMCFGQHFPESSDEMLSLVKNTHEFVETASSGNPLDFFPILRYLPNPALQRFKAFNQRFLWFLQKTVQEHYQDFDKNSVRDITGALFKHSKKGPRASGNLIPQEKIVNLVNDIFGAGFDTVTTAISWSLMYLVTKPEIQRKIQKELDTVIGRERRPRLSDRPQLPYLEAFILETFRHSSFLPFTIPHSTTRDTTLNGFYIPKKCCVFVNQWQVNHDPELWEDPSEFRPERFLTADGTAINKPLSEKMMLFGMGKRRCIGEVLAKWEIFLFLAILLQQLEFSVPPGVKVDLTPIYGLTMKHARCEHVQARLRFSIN
Chain of Cytochrome P450 2C9 (Homo sapiens) (P11712 whole entry, looked up): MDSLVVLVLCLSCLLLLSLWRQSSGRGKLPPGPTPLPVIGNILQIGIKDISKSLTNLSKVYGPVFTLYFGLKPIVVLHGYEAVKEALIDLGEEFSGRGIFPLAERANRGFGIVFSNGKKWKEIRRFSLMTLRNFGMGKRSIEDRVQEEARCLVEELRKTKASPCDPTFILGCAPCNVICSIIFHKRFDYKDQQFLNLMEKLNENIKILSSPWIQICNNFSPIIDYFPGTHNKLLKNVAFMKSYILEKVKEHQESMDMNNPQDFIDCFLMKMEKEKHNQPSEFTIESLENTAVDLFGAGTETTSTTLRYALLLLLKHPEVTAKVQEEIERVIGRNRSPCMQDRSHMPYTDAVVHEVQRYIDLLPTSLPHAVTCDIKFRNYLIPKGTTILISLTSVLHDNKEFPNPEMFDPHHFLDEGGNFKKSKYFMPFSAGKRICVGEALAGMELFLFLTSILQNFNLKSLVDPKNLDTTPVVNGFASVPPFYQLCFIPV
Chain of Cytochrome P450 3A4 (Homo sapiens) (P08684 whole entry, looked up): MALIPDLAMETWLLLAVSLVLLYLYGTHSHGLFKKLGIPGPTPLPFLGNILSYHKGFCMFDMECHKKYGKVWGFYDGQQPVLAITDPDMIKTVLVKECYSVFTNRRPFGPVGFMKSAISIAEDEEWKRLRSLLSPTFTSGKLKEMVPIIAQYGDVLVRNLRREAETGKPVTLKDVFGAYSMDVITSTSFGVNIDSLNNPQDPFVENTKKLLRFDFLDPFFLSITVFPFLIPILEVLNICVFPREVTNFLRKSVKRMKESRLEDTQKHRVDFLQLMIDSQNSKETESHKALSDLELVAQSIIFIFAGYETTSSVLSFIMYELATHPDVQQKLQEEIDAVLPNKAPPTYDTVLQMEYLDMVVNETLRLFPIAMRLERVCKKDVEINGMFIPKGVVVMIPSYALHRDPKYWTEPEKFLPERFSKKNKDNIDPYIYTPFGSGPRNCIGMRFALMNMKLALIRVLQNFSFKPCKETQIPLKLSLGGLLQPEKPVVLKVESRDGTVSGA
Chain of Voltage-gated inwardly rectifying potassium channel KCNH2 (Homo sapiens) (Q12809 whole entry, looked up): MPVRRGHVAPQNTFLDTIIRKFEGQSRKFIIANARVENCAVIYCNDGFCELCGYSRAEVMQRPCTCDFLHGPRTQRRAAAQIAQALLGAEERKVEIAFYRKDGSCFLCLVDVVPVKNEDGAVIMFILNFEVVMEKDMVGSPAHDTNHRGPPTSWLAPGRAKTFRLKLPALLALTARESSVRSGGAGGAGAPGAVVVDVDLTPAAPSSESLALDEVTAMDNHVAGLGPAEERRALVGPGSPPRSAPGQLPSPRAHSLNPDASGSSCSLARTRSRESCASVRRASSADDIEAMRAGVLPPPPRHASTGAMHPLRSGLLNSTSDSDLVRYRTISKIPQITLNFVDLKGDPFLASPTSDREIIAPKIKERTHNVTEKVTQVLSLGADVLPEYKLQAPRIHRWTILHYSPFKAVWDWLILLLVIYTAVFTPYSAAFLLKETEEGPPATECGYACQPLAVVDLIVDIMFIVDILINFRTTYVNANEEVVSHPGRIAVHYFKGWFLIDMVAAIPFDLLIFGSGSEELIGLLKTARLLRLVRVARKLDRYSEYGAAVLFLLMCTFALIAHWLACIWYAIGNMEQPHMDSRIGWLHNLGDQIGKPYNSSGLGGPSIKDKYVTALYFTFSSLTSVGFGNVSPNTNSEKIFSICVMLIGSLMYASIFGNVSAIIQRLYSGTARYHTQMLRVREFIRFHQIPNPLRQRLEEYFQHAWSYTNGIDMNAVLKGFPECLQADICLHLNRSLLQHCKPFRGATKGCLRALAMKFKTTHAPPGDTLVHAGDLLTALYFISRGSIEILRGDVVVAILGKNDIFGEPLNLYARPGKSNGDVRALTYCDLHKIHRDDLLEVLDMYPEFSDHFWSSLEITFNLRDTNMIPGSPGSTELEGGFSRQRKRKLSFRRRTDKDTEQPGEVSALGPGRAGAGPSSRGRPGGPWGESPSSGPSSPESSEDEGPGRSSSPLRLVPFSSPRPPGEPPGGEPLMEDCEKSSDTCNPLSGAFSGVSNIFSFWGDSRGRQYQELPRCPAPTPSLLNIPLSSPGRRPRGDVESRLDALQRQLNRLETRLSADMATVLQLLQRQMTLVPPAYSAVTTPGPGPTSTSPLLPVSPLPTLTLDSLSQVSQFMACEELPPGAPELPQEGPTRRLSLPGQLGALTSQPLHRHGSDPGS

SMILES	Potency [1]	Potency [2]	Potency [3]	Potency [4]
c1ccc2c(c1)ccc1ncccc12	inactive	4.45 µM (active) and 7.1 µM (active)	inactive	62.8 µM (active)
Cc1ccc2c(c1)C(=O)OC2=O	inactive	inactive	inactive	inactive
FC(F)(F)C(Cl)Br (stereo not given)	inactive	inactive	inactive	inactive
CC(=O)Nc1ccc2c(c1)Cc1cc(NC(C)=O)ccc1-2	inactive	inactive	inactive	inactive
C/C=C/C(=O)N(CC)c1ccccc1C	39.9 µM (active)	31.7 µM (active) and inactive	inactive	inactive
CC(=O)[C@@]1(O)CC[C@H]2[C@@H]3C[C@H](C)C4=CC(=O)C=C[C@]4(C)[C@@]3(F)[C@@H](O)C[C@@]21C	10 µM (active) and 6.92 µM (active)	inactive	inactive	–
CCCCCCC(C)O (stereo not given)	inactive	inactive	inactive	inactive
CC(C)[C@@H]1CC[C@@H](C)CC1=O	inactive	30.9 µM (active)	inactive	inactive
C[C@]12C=CC(=O)C=C1CC[C@H]1[C@@H]3C[C@@H](O)[C@](O)(C(=O)CO)[C@@]3(C)C[C@H](O)[C@@]12F	20 µM (active)	inactive	inactive	inactive
Cc1ccc(S(=O)(=O)NCl)cc1	inactive and 75.1 µM (active)	inactive and 75.1 µM (active)	inactive	inactive
CC(=O)Oc1ccc(C(c2ccc(OC(C)=O)cc2)c2ccccn2)cc1	7.06 µM (active) and 12.3 µM (active)	inactive	inactive	inactive
CCCOCCO	inactive	inactive	inactive	inactive
Clc1ccc(Sc2cc(Cl)c(Cl)cc2Cl)cc1	inactive	11 µM (active) and 3.99 µM (active)	inactive	inactive
Nc1ccc(N)c(Cl)c1	8.92 µM (active) and 8.94 µM (active)	39.8 µM (active) and 35.6 µM (active)	inactive	2.51 µM (active) and 5.64 µM (active)
OC[C@@H](O)[C@@H](O[C@@H]1O[C@H](CO)[C@H](O)[C@H](O)[C@H]1O)[C@H](O)[C@@H](O)CO	inactive	35.1 µM (active) and inactive	inactive	inactive
CCc1cccc2c3c([nH]c12)C(CC)(CC(=O)O)OCC3 (stereo not given)	31.6 µM (active) and 34.7 µM (active)	inactive	inactive	inactive
OC[C@H]1O[C@@H]2O[C@H]3[C@H](O)[C@@H](O)[C@@H](O[C@H]4[C@H](O)[C@@H](O)[C@@H](O[C@H]5[C@H](O)[C@@H](O)[C@@H](O[C@H]6[C@H](O)[C@@H](O)[C@@H](O[C@H]7[C@H](O)[C@@H](O)[C@@H](O[C@H]1[C@H](O)[C@H]2O)O[C@@H]7CO)O[C@@H]6CO)O[C@@H]5CO)O[C@@H]4CO)O[C@@H]3CO	inactive and 3.76 µM (active)	inactive	inactive	inactive
Cc1ccc(N)c([N+](=O)[O-])c1	inactive	15.7 µM (active) and 14.2 µM (active)	inactive	inactive
CCOC(=O)C(C)Oc1ccc(Oc2cnc3cc(Cl)ccc3n2)cc1 (stereo not given)	23.6 µM (active)	52.8 µM (active)	15.9 µM (active) and 18.3 µM (active)	inactive
Nc1cc([N+](=O)[O-])ccc1C(=O)O	inactive	inactive	inactive	inactive
COC(=O)CC(=O)OC	inactive	inactive	inactive	inactive and 63.3 µM (active)
NCCN	inactive	inactive	inactive	81.2 µM (active) and inactive
C=C1C[C@H]2[C@@H]3C=C(C)C4=CC(=O)CC[C@]4(C)[C@H]3CC[C@]2(C)[C@@]1(OC(C)=O)C(C)=O	22.9 µM (active) and 17.4 µM (active)	inactive	inactive	inactive
C=CCNCC=C	inactive	inactive and 39.9 µM (active)	inactive	inactive
CCO[Si](CCCNC(N)=O)(OCC)OCC	inactive	inactive	inactive	inactive
CC/C=C\C/C=C\C/C=C\CCCCCCCC(=O)O	35.3 µM (active) and 39.9 µM (active)	inactive	inactive	inactive and 39.9 µM (active)
C1CN(SSN2CCOCC2)CCO1	39.5 µM (active) and 28.3 µM (active)	62.6 µM (active) and 39.9 µM (active)	inactive	inactive
CC(=O)O[C@]1(C(C)=O)CC[C@H]2[C@@H]3C=C(Cl)C4=CC(=O)CC[C@]4(C)[C@H]3CC[C@@]21C	20 µM (active) and 15.5 µM (active)	inactive	inactive	inactive
O=C(O)c1cc(=O)[nH]c(=O)[nH]1	inactive	40 µM (active) and inactive	inactive	inactive
